Assay outcomes as filed in PubChem BioAssay.
Sampled rows, rich in hits. Any-hit rate of the full collection: about 2.2%.
KLF5 inhibitor – inhibitors of KLF5 expression; inhibition, % at 5 µM; DLD-1 KLF5 promoter-luciferase reporter, luminescence; AID 1700; hit rate 0.23% among 290,000;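 active = inhibition above a per-plate limit of that plate's mean compound inhibition plus 3 SD, cut at about 60% in these data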;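 also: 0% = DMSO wells and 100% = LY294002 at 200 µM; higher means less KLF5 promoter-driven luciferase light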
APP 5UTR inh – APP translation inhibition; SH-SY5Y APP 5'UTR-luciferase reporter, luminescence; inhibition, % at 2 µM; hit rate 0.82% among 190,000; AID 1285;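 active = inhibition above a set limit, derived from the sample mean plus 3 SD, cut at about 45% in these data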
aSyn 5UTR inh – MLPCN primary screen, SNCA 5' untranslated region; alpha-synuclein 5'UTR reporter, inhibitor activity; inhibition, % (tested at 7.5 µM); hit rate 0.82% among 300,000; in the data active = inhibition above about 60%;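 also: H4 neuroglioblastoma cells stably carrying SNCA 5'UTR luciferase fusion; 0% = DMSO wells and 100% = positive control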
BaF3 parental – reduces parental Ba/F3 cell viability, JAK2V617F counter-screen; inhibition, % at 5.6 µM; CellTiter-Glo ATP luminescence; hit rate 1.1% among 220,000; AID 1486;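 active = inhibition above a per-campaign cutoff, the mean inhibition of all tested compounds plus 3 SD, cut at about 27% in these data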;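 also: 0% = DMSO wells and 100% = JAK Inhibitor I control wells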
Ba/F3 V617F tox – loss of viability in JAK2V617F-driven Ba/F3 cells; Ba/F3 EpoR-JAK2V617F viability, ATP luminescence; hit rate 1.1% among 220,000; AID 1446; inhibition, % at 5.6 µM;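 active = inhibition above the campaign mean plus 3 SD over all tested compounds, cut at about 24% in these data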;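 also: cytokine-independent growth of Ba/F3 cells driven by EpoR plus mutant JAK2; 0% = DMSO-treated cells and 100% = JAK inhibitor I control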
IEC-6 cytotox – IEC-6 cytotoxicity, counter-screen for KLF5 inhibitors; luminescence viability; inhibition, % at 5 µM; hit rate 0.78% among 290,000;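 also: 0% = plate median of test compound wells and 100% = cytotoxic reference compound wells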
IEC-6 tox confirm – confirmation of cytotoxic compounds in rat IEC-6 intestinal epithelial cells | shares compounds with IEC-6 cytotox | IEC-6 rat intestinal epithelial viability, luminescence | inhibition, % at 5 µM | hit rate 63% among 1,900 | AID 1907;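 also: 0% = vehicle and 100% = reference cytotoxic drug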
The depositor's hits bear a star; i = inactive; ? = inconclusive; / = no result shown. Rule as the data show it, unless noted: active = inhibition above about 22%; inactive = the rest.

SMILES | KLF5 inhibitor | APP 5UTR inh | aSyn 5UTR inh | BaF3 parental | Ba/F3 V617F tox | IEC-6 cytotox | IEC-6 tox confirm
CN(C)c1ccccc1C(=O)c1ccccc1N(C)C | -18.0 | 90.9* | -6.3 | 75.1* | 76.6* | 74.0* | 22.1*
C/C=C/C(=O)Nc1cccc(C2=NOC3(C2)C[C@@H](C(N)=O)N(C(=O)/C(C)=C/C)C3)c1 (stereo not given in full) | / | / | 0.6 | / | / | / | /
O=C(CN1C(=O)NC2(CCCC2)C1=O)N1CCN(Cc2ccccc2)CC1 | / | / | -10.5 | / | / | / | /
Cc1ccc2oc(-c3cccc(NC(=O)C4CCCO4)c3)nc2c1 (stereo not given) | -132.7 | -55.9 | -181.2 | 5.2 | 1.6 | 3.2 | /
CCOc1ccc(NS(=O)(=O)c2ccc(-c3cnc(C4CC4)o3)cc2)cc1 | -9.0 | / | -3.4 | / | / | 17.5 | /
O=C(N/N=C/c1ccccc1)c1ccco1 | -108.8 | / | -107.4 | 0.9 | -0.8 | 3.1 | /
Cc1cc(/C=C2\C(=N)N3N=CSC3=NC2=O)c(C)n1Cc1ccccc1 | 1.3 | / | -47.9 | 5.3 | 5.0 | -0.8 | /
Cc1cc(C)n(/N=C/c2cccs2)c(=O)c1C#N | -30.9 | -0.5 | -11.6 | 1.7 | 3.1 | 70.6* | 4.7
Cc1cc(C(=O)N/N=C/c2ccco2)c2ccccc2n1 | -2.0 | -8.2 | 1.4 | 7.1 | 3.5 | 4.4 | /
O=[N+]([O-])c1c(Nc2ccccc2O)cc(Cl)c2nonc12 | 15.1 | / | 11.6 | / | / | 96.2* | 42.7*
CC(C)c1ccc(O)c(NC(=S)NC(=O)c2cccnc2)c1 | 17.8 | 11.7 | -48.7 | 3.7 | 2.9 | 34.3* | -2.8
COc1ccc(NC(=O)CSc2nnc(CC(=O)Nc3ccc(F)cc3)n2C)cc1 | -13.1 | / | 13.8 | / | / | -2.0 | /
O=C(c1ccc([N+](=O)[O-])o1)N1CCc2ccccc21 | -60.9 | / | -190.3 | / | / | 29.7* | 5.1
Cc1cccc(Nc2nc(-c3ccncc3)cs2)c1 | -41.9 | -50.5 | -61.1 | 21.2 | -3.4 | 64.6* | 74.6*
CC#CC(=O)N1CCC(CCc2ccccc2)(C(=O)OCC)CC1 | 6.3 | -12.0 | ? | -0.1 | -1.5 | 26.9* | 11.8
CC(C)(C)c1ccc(C(=O)NNC(=S)NC(=O)c2cccnc2)cc1 | 26.5 | / | 59.9 | / | / | 30.2* | 22.9*
O=C(O)c1cccnc1Nc1ccc(Cl)cc1 | -11.3 | -10.5 | -2.9 | 33.3* | 28.5* | 34.0* | 22.8*
C=CCc1cccc(/C=N/NC(=O)c2ccccc2Br)c1O | -35.0 | 16.5 | 2.4 | 4.1 | -3.5 | 21.6 | /
CN(C)CC(CCC(CN(C)C)C(O)(c1ccccc1)c1ccccc1)C(O)(c1ccccc1)c1ccccc1 (stereo not given) | 1.8 | / | 101.2* | / | / | 44.8* | 42.1*
CCCCc1ccc(NC(=O)Nc2cnccn2)cc1 | -23.8 | / | -98.3 | / | / | 45.4* | 22.6*
O=c1cc(-c2c(F)c(F)c(F)c(F)c2F)oc2ccccc12 | -16.1 | 13.1 | -39.4 | 9.2 | 0.1 | -2.3 | /
COc1ccccc1NC(=O)C(C/C=C(\C)Cl)C(C)=O (stereo not given) | -4.0 | -11.9 | -73.3 | -0.9 | -1.2 | 3.4 | /
O=S(=O)(Nc1ccccc1)c1ccc(-c2cnc(C3CC3)o2)cc1 | 39.1 | / | -0.5 | / | / | 41.5* | 32.6*
COc1ccccc1-n1c(CNC(=O)c2ccco2)n[nH]c1=S | -17.2 | / | 3.0 | / | / | 1.2 | /
CCN1CCN(c2ncc3c(n2)CC(c2cc(OC)c(OC)c(OC)c2)CC3=O)CC1 (stereo not given) | 52.5 | 5.3 | 35.2 | 81.7* | 80.7* | 65.1* | 57.4*
SMILES | KLF5 inhibitor | APP 5UTR inh | aSyn 5UTR inh | BaF3 parental | Ba/F3 V617F tox | IEC-6 cytotox | IEC-6 tox confirm
Cc1ccc(C(=O)c2cc([N+](=O)[O-])ccc2N2CCCCC2)cc1C | 3.4 | 94.0* | 56.4 | 75.1* | 82.8* | 57.8* | 61.3*
Cc1cc(C(=O)NC2CCCc3c2cnn3-c2cccc(C)c2C)n(C)n1 (stereo not given) | 19.7 | / | -2.5 | / | / | 36.0* | 29.0*
COC(=O)c1ccc(Cl)c(NS(=O)(=O)c2ccc3c(c2)OCCO3)c1 | 44.9 | 3.8 | -33.8 | 4.0 | 2.5 | 28.4* | 1.7
S=C1NC[C@H](Cc2ccccc2)N1CCc1cccc2ccccc12 | / | / | -3.9 | / | / | / | /
CSc1ccc(CN2CCN(S(=O)(=O)Cc3ccccc3)CC2)cc1 | 4.5 | / | 39.4 | / | / | 0.4 | /
CC(=O)c1ccc(NC(=O)C(C)OC(=O)COc2ccc(C#N)cc2)cc1 (stereo not given) | -10.7 | -0.7 | -31.8 | 9.1 | 2.2 | -4.4 | /
COc1cc(OC)c(OC)cc1/C=N/Nc1nc2ccccc2[nH]1 | -24.8 | / | -1.7 | 4.8 | 2.5 | 10.3 | /
CCOC(=O)c1c(-c2ccc(OC)cc2)oc2cc(Br)c(O)cc12 | -16.2 | / | 24.9 | / | / | -4.4 | /
CCOC(=O)C1CCCNC1=O (stereo not given) | -17.1 | / | -13.0 | 0.9 | -4.0 | -3.7 | /
Cc1ccc(/C=N/NC(=O)c2ccncc2)s1 | -15.5 | / | -7.6 | -1.4 | -1.0 | -0.2 | /
COc1ccc2c(c1)C(=O)Cc1ccccc1O2 | / | / | 31.3 | / | / | / | /
Clc1ccc(Cn2ncc3c(NCc4ccccc4)ncnc32)cc1 | 45.4 | 23.1 | -25.6 | 10.3 | 2.1 | 28.2* | 27.2*
CN1CCC(N(C)C(=O)/C(C#N)=C/c2ccccc2)CC1 | -6.8 | / | -0.2 | / | / | 6.5 | /
O=C(CSc1cccc[n+]1[O-])c1cc2ccccc2o1 | -28.5 | -30.8 | -101.1 | -0.2 | -1.9 | 25.4* | -1.8
COc1ccc(-n2cc(-c3ccccc3)nc2SC)cc1 | -46.6 | -75.7 | -121.3 | 7.2 | 0.1 | -5.4 | /
COC(=O)C1(NC(=O)NC2CCCCC2)CCCCC1 | 6.9 | / | -6.0 | -0.1 | 1.5 | 0.4 | /
Cc1nc2ccc(NC(=O)c3cncc(Br)c3)cc2s1 | 39.0 | / | -87.1 | 60.0* | 79.7* | 87.6* | -4.0
Cc1ccc(Nc2nc(-c3ccncc3)cs2)cc1 | -93.3 | -128.8 | -331.1 | 6.7 | -0.1 | 27.1* | 83.6*
CCOc1ccc(NC2=C(OC)C(=O)c3ccccc3C2=O)cc1 | -22.0 | 7.0 | -94.4 | 10.5 | -1.0 | -2.2 | /
COc1ccc(/C=N\NC(=O)c2sccc2C)cc1Cn1nc(C)cc1C | -17.1 | / | -29.7 | / | / | 45.5* | 24.5*
CCn1c2ccccc2c2cc(NC(=O)CNCc3ccccc3OC)ccc21 | 50.7 | / | -15.6 | / | / | 71.1* | 40.0*
CC1CCN(S(=O)(=O)c2ccc3c(c2)N(CC(=O)NCCCN2C(C)CCCC2C)C(=O)CO3)CC1 (stereo not given) | -9.7 | / | 6.1 | / | / | -6.4 | /
C/C(=N\NC(=O)CN1CCCCC1)c1ccccc1O | -9.5 | / | 46.3 | / | / | 41.8* | 18.8
CCC(C)N1C(=O)N(c2cccc(Cl)c2)C(C)(O)CC1(C)C (stereo not given) | -41.9 | / | 6.3 | / | / | 0.1 | /
COc1ccc(N2CCN(C(=O)COC(=O)c3ccc(C)o3)CC2)cc1 | / | / | 1.8 | / | / | / | /
CCn1c(Cl)c(C=O)s/c1=N\S(=O)(=O)c1ccccc1 | 21.8 | / | -55.2 | 102.8* | 99.0* | 95.6* | 90.7*
